# Shown is part of a subset that was picked to be rich in hits.
# GIRK2 activator = activators of NPY4-receptor-primed GIRK2 channels, summary, cell-based, HEK293, thallium flux; 34,000 tested, under 10 active; G protein-activated inward rectifier potassium channel 2 (Homo sapiens), P48051; activation (% efficacy), % for hits at 37.5 µM; AID 1259324, 2017; HEK293 GIRK2/NPY4 cells, thallium flux fluorescence;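 active = primary screen hit, no activity in plain HEK293 cells, and in GIRK2-only cells above 5% efficacy rising with concentration; inactive = the rest, including fluorescent compounds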;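 also: efficacy is normalized control-subtracted fluorescence 15 s after thallium addition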
# Target sequence (P48051 whole entry, looked up): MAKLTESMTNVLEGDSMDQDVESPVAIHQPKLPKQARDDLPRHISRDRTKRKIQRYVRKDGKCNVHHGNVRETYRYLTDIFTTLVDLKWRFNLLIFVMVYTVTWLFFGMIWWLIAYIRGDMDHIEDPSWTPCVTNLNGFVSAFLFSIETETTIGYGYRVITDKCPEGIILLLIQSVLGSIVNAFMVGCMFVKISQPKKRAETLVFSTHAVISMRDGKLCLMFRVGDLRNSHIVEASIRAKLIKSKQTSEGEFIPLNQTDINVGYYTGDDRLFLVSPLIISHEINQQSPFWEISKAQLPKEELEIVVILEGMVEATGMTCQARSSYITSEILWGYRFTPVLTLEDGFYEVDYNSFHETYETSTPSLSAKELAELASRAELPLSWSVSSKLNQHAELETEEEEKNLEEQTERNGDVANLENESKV
# GluA2 TARP mod = modulators of GluA2-stargazin AMPA receptor complexes, primary screen, cell-based, membrane potential dye; calls only at 30 µM; 3.5% of 40,000 active; HEK293 GluA2+stargazin, membrane potential dye (FDSS), glutamate EC50; hits were called plate by plate, in both directions; Voltage-dependent calcium channel gamma-2 subunit (Mus musculus) + Glutamate receptor 2 …;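 active = any of four per-well response measures lying three or more SD from its plate-wide compound average, in either direction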
# Calls only; - = inactive; . = no result shown; + = active, no number.
SMILES,GIRK2 activator,GluA2 TARP mod
COc1ccc(-c2nnc(NC(=O)c3cccc(S(=O)(=O)C(C)C)c3)o2)c(OC)c1,-,+
CC1CN(CC(O)COc2cccc3ccccc23)CC(C)O1 (centres undefined),.,-
COc1cccc(C(CNC(=O)COc2ccc(C)cc2)N2CCOCC2)c1 (centres undefined),.,-
COC(=O)c1sccc1S(=O)(=O)N(CC(=O)Nc1ccc(OC)cc1)c1ccc(Cl)cc1,-,+
CS(=O)(=O)N1CCC(Cn2c(COc3ccccc3)nc3ccccc32)CC1,-,-
Cc1c(C)n2c3c(=O)n(CCCc4ccccc4)c(=O)n(C)c3nc2n1C(C)C,-,+
COc1ccc(-c2ccc(C)c(NS(=O)(=O)c3ccc(NC(=O)C(C)C)cc3)c2)nn1,-,+
O=C(CN1N=NC2C(=O)N(c3ccc(F)cc3)C(=O)C21)Nc1cc(F)ccc1F (centres undefined),-,-
O=C(Nc1cccc(C(F)(F)F)c1)N1CCC2(CC1)NC(=O)N(Cc1ccccc1)C2=O,-,+
CCOc1ccc2ccccc2c1C(=O)NCC(c1ccc(OC)cc1)N1CCOCC1 (centres undefined),.,+
O=C(Nc1cccc(Cl)c1)N1CCC2(CC1)NC(=O)N(Cc1ccccc1)C2=O,-,+
O=C(O)c1ccc(/C=C/C(=O)c2ccco2)cc1,.,+
O=C(Nc1cc(-c2ccccc2)nn1CCO)c1ccsc1,-,-
O=C(NCC(c1cccc2ccccc12)N1CCOCC1)c1ccc(Br)cc1 (centres undefined),-,+
CCOc1ccc(S(=O)(=O)NCC2CCN(Cc3cc(C)oc3C)CC2)cc1F,-,.
COC(=O)CC1(C(=O)OC)SC(=Nc2ccccc2)NN1c1nc2ccccc2s1 (centres undefined),-,-
CCCC12CN(C(=O)CC)CC(C)(CN(C(=O)CC)C1)C2=O,-,-
COc1cn(CC(=O)Nc2ccc(C)cc2)c(CSc2nc(C)cs2)cc1=O,-,+
CCOc1ccc2ccccc2c1C(=O)NCC(c1cccc(OC)c1)N1CCOCC1 (centres undefined),-,+
COC(=O)/C=C1\S/C(=N/Nc2nc(C)cc(C)n2)N(c2ccccc2)C1=O,-,.
CCC(=O)N(CCC1(c2ccc(OC)cc2)CCOC(C)(C)C1)Cc1ccc(Cl)cc1 (centres undefined),.,+
Cc1c(C)n2c3c(=O)n(CC(=O)OCc4ccccc4)c(=O)n(C)c3nc2n1C(C)C,-,-
COc1cccc(C(=O)Nc2nnc(-c3cc(OC)c(OC)c(OC)c3)o2)c1,.,+
COc1ccc([N+](=O)[O-])cc1NC(=O)c1ccccc1NS(=O)(=O)c1ccccc1,-,-
CCCn1c(NCc2cc(Br)ccc2NS(=O)(=O)c2ccc(C)cc2)nc2ccccc21,.,-
SMILES,GIRK2 activator,GluA2 TARP mod
O=C(NC1CCCCC1)N(CCCO)CC(O)Cn1c2ccccc2c2ccccc21 (centres undefined),-,-
COc1ccc(-c2nnc3ccc(OCCNC(=O)Nc4ccccc4C)nn23)cc1OC,-,+
COc1ccc(S(=O)(=O)N2CCN(c3ccc(Nc4cccc(C)n4)nn3)CC2)cc1Cl,-,+
COc1ccc(C(=O)Nc2nnc(-c3ccccc3OC)o2)cc1,.,-
O=C(c1ccc(=O)[nH]n1)N1CCC(Cn2cccn2)CC1,-,-
CC(C)(C)c1cc(NC(=O)Cc2ccccc2Cl)n(CCO)n1,-,-
COc1cc([N+](=O)[O-])ccc1NC(=O)c1ccc(=O)n(Cc2ccc(Cl)cc2)c1,-,-
COc1ccc2sc(N(CCN3CCOCC3)C(=O)/C=C/c3ccccc3)nc2c1,-,-
COc1ccc(OC)c(S(=O)(=O)Nc2ccc(-c3cn4ccccc4n3)cc2)c1,.,-
CCOc1ccc(C(=O)Nc2ccc3nc(C)n(-c4ccc(F)cc4)c(=O)c3c2)cc1,.,-
COc1cccc(C(=O)NCCS(=O)(=O)N2CCC3(CC2)OCCO3)c1,.,+
COCCn1c(=NC(=O)c2cc(C)no2)sc2cc(OC)ccc21,-,-
CCN1CCc2c(sc(NC(=O)CSc3ccc(C)cc3)c2-c2nc3ccccc3s2)C1,.,-
CN(C)C(=O)Cc1ccc(NC(=O)Cc2ccc(Cl)cc2)cc1,-,-
Cc1ccc(C)c(NC(=O)c2ccc(S(=O)(=O)C(C)C)cc2)c1,-,-
CC(C)n1c(=O)c2nscc2n(CC(=O)Nc2ccc(Br)cc2)c1=O,-,+
Cc1cc(-c2nnc(NC(=O)C3CCCN(S(=O)(=O)c4cccs4)C3)o2)n(C)n1 (centres undefined),-,-
O=C(Nc1cc2c3c(c1)CC(=O)N3CCC2)c1cnccn1,-,+
COc1ccc(CCNC(=O)CC2CCCCN2S(=O)(=O)c2ccccc2)cc1 (centres undefined),.,-
Cc1ccc([N+](=O)[O-])cc1NC(=O)c1ccc(=O)n(Cc2ccccc2)c1,-,-
Cc1nc2sc(C(c3ccccc3F)N3CC(C)CC(C)C3)c(O)n2n1 (centres undefined),.,-
CC(C)N(C(=O)Cn1nc(-c2ccco2)c2sc(N3CCCCC3)nc2c1=O)c1ccccc1,-,-
CCCCn1c(=O)c2c(nc3n2CC(C)CN3c2ccccc2OC)n(C)c1=O (centres undefined),.,-
CC(C)(C)n1nc2c(c1-n1cccc1)CN(C(=O)c1cc3ccccc3oc1=O)C2,-,+
O=C(NCC1(O)CCc2ccccc21)Nc1ccc(Cl)c(Cl)c1 (centres undefined),-,+
SMILES,GIRK2 activator,GluA2 TARP mod
CSc1nn(CC(=O)Nc2cccc(C)c2C)c(N)c1S(C)(=O)=O,-,+
Cc1ccc(C)c(N2CCN(C(=O)c3ccc(S(=O)(=O)c4ccccc4)nc3)CC2)c1,-,-
NC(=O)C1Cc2ccccc2N1C(=O)c1cc([N+](=O)[O-])ccc1Cl (centres undefined),-,-
Cc1ccc(CN2C(=O)NC3(CCN(C(=O)Nc4ccc(Cl)cc4)CC3)C2=O)cc1,-,.
COc1cccc(S(=O)(=O)Nc2cccc(Cl)c2)c1,-,-
CCOc1ccc(CC(=O)Nc2nc3c(OC)cc([N+](=O)[O-])cc3s2)cc1,.,-
Cc1ccc(-n2ccnc2N2CCN(C(=O)c3ccc4ccccc4c3)CC2)cc1,-,-
O=C(CS(=O)(=O)c1ccc(Cl)s1)Nc1cccc(C(F)(F)F)c1,-,+
Cc1cc(NC(=O)CSc2nc(=O)n(N3CCN(C)CC3)c3c2CCC3)no1,-,+
CC(C)n1nccc1-c1nnc(NC(=O)c2ccc(Cl)cc2Cl)o1,-,-
COc1ccc(OC)c(-c2ccc(=O)n(CCNC(=O)Nc3cc(C)cc(C)c3)n2)c1,-,+
C=CCn1c(SCc2nc(-c3ccc(SC)cc3)no2)nc2cc3c(cc2c1=O)OCO3,-,-
CCOc1ccc(NC(=O)Cn2cc(OC)c(=O)cc2CSc2nc(C)cs2)cc1,-,-
COc1cc(S(=O)(=O)N2CCN(c3ccc(F)cc3)CC2)c(C)cc1C,.,-
Cc1cc(C)c2sc(NC(=O)/C=C\c3ccccc3)nc2n1,-,+
Cc1ccc(Cl)cc1N1CCN(C(=O)C2CC(=O)c3ccccc32)CC1 (centres undefined),-,+
Cc1ccc(S(=O)(=O)N2CCCCC2CC(=O)NCc2ccccn2)cc1 (centres undefined),-,-

# Bioassay records: PubChem BioAssay, several laboratories
